This passage reports inhibition results from PubChem BioAssay AID2650 (Broad Institute, 2010).

Among all 320,000 compounds or so, about 320 (0.1%) were called active. Many of the other results were omitted from the sample, so actives are more common in it than they were. Values without a mark were called inactive.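 How the source made its calls: active means more than half of replicates show inhibition above 20%; inconclusive means some but at most half of replicates above 20% inhibition; inactive means no replicate shows inhibition above 20%.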

In this test the target is Glycogen synthase kinase-3 alpha (Homo sapiens) (UniProt P49840). The test is described as follows: blockers of GSK3A enzyme activity – biochemical, luminescence, cell-free homogeneous, HTS, primary screen (AID 2650).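 Further: GST-tagged GSK-3 alpha with peptide substrate and 25 µM ATP; 0% = DMSO neutral wells and 100% = GW8510 positive control wells.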 The note with it: GSK-3 alpha kinase, ADP-Glo luminescence, 60 min; at 10 µM; active compounds read high.
Chain of Glycogen synthase kinase-3 alpha (Homo sapiens) (P49840 whole entry, looked up): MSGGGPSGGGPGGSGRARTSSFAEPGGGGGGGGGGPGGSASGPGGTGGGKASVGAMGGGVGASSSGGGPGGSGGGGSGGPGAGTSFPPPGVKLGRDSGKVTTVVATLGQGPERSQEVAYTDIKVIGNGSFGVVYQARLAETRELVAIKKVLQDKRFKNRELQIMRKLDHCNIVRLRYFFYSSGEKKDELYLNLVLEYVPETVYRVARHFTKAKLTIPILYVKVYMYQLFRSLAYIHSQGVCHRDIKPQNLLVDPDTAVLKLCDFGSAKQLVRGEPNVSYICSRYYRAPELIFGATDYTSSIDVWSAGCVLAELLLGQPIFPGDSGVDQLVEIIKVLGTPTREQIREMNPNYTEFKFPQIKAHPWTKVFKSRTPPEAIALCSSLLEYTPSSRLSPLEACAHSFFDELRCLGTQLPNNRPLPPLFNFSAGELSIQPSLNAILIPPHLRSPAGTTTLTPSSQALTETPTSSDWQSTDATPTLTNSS
For the compound `COC(=O)[C@]1(Cc2ccccc2)N[C@H](CN(C)S(=O)(=O)c2ccc(F)cc2)[C@@H]2C(=O)N(Cc3ccccc3)C(=O)[C@@H]21`, the inhibition was -4.02%.

On to `O=C(Nc1ccc(S(=O)(=O)N2CCCCC2)cc1)C1CC(=O)N(c2ccc(F)cc2)C1` (stereo not given), for which the inhibition was 0.943%.

Take `C=CCNC(=O)C1CC=CCC1C(=O)O` (stereo not given): the inhibition is 3.88%.

Take `CCn1c(SC(C)C(=O)Nc2ccc(N3CCOCC3)cc2)nnc1-c1ccco1` (stereo not given): the inhibition was -7.92%.

With `CC(C)c1ccc(/C=C2\NC(=O)NC2=O)cc1`, the inhibition was 24.7%.

As for `COC(=O)c1ccc(C23CC4(C2)[C@H](CN(Cc2cccnc2)[C@@H]4c2ccccc2)C3c2ccc(Cl)nc2)cc1` (stereo not given in full), the inhibition is -1.59%.

`COCCNC(=S)N(CCc1c(C)[nH]c2ccc(C)cc12)Cc1cccnc1`: the inhibition was -0.86%.

Turning to `CCn1cc(S(=O)(=O)c2cccc(C)c2)c(=O)c2cc(F)c(N3CCN(C)CC3)cc21`, the inhibition was -1.82%.

Turning to `CC1CC(=NNC(=O)C2COc3ccccc3O2)CC(C)(C)C1` (stereo not given), the inhibition was 0.373%.

As for `CC(C)n1cnc2c(NCc3ccccc3)cc(N[C@@H](CO)Cc3ccccc3)cc21`, the inhibition was -3.52%.

For the compound `CCC(C)NCCOCCOc1ccc(Br)cc1C` (stereo not given), the inhibition is -0.652%.

With `OCCCNc1nc(-c2ccccc2)c2cc(Cl)ccc2n1`, the inhibition is 1.49%.

For `CCn1c(SC)nc(O)c(C(c2ccc(OC)c(O)c2)c2c(O)nc(SC)n(CC)c2=O)c1=O`, the inhibition is -6.95%.

For the compound `COc1ccccc1NC(=O)CSc1nnc(CNC(=O)c2ccccc2F)o1`, the inhibition was -1.79%.

On to `CCN(CC)CCOC(=O)c1ccc(NC(=O)CNC(=O)c2ccccc2)cc1`, for which the inhibition is -1.2%.

Take `CC[C@H](C)C(=O)N[C@H]1CCCN1C(=O)/C=C/c1ccccc1`: the inhibition is -0.364%.

Regarding `CC(C)C[C@@H](COc1ccccc1)N1CCN(CC(C)C)CCC1=O`, the inhibition was -0.599%.

`Cc1ccc(N(Cc2ccccc2O)C(=O)c2ccccc2F)cc1`: the inhibition is 0.374%.

As to `CC(C)NC(=O)NNc1c(Cl)cncc1Cl`, the inhibition is 2.22%.

As to `c1ccc(-n2nc3ccccc3n2)cc1`, the inhibition was -1.52%.

For the compound `CCCC1NC(=S)NC(C)=C1C(C)=O` (stereo not given), the inhibition is -1.05%.

In the case of `Nc1nc(NCCCN2CCOCC2)nc(Nc2ccccc2)c1[N+](=O)[O-]`, the inhibition is 90.9% (active).

`COc1ccc2c(c1)O/C(=C\c1ccccc1O)C2=O`: the inhibition is -3.6%.

Regarding `CC(C)c1nnc(NC(=O)COC(=O)/C=C/c2ccc([N+](=O)[O-])cc2)s1`, the inhibition was 0.211%.

Turning to `CCCCOC(=O)Nc1sc2nc(C)cc(C)c2c1-n1cccc1`, the inhibition was 3.59%.

On to `COc1ccc(N(C)C(=O)CCS(=O)(=O)c2cccc3nsnc23)cc1`, for which the inhibition is -0.848%.

On to `Oc1ccc(-c2nncn2-c2ccccc2)cc1`, for which the inhibition is 53.7% (active).

`OCCCNc1nccc(-c2cc(Nc3cccc(Cl)c3)ncn2)n1`: the inhibition is 89.3% (active).

As to `CSc1nccc(NC(=O)c2ccc(C(C)(C)C)cc2)n1`, the inhibition is 0.764%.

As for `Cc1c(OC(C)C(=O)NCC2CCC(C(=O)O)CC2)ccc2c1oc(=O)c1ccccc12` (stereo not given), the inhibition is 2.24%.

For `O=C(Nc1cccc(Cl)c1N1CCOCC1)c1cccnc1`, the inhibition was 1.42%.

`COC(=O)c1cc(CNC(=O)CC(C)c2ccccc2)ccc1OC` (stereo not given): the inhibition was -0.449%.

For the compound `CC(C(=O)N1CCOCC1)N1c2cccc3cccc(c23)S1(=O)=O` (stereo not given), the inhibition was 3.12%.

With `N#Cc1c(-c2ccccc2)cc(-c2ccccc2)nc1SCC(=O)O`, the inhibition was -8.49%.

For `CCOc1ccc(S(=O)(=O)NCCC(=O)NCC(C)(C)N2CCOCC2)cc1`, the inhibition is -4.12%.

Consider `O=C(CN(C(=O)c1csnn1)c1cccc(F)c1)NCc1ccc(F)cc1`, for which the inhibition was 0.738%.

On to `O=C(CNC(=O)OCc1ccccc1)Oc1cc2oc(=O)cc(-c3ccccc3)c2cc1Cl`, for which the inhibition was -0.182%.

With `COc1ccccc1-c1nnc2n1N=C(c1ccc(OC(F)F)c(OCC3CC3)c1)CS2`, the inhibition was -2.55%.

`O=S(N1CCCCCC1)C12CC3CC(CC(C3)C1)C2` (stereo not given): the inhibition was -2.72%.

As to `OCCC1CN(Cc2ccccc2-c2ccco2)CCN1Cc1ccsc1` (stereo not given), the inhibition is -0.178%.

Take `CCOC(=O)c1ccccc1NC(=O)COC(=O)CCC(=O)N1CCOCC1`: the inhibition was 8.47%.

With `CN(CC1CCCN(CCc2cccc(C(F)(F)F)c2)C1)C(=O)c1ccc2nc[nH]c2c1` (stereo not given), the inhibition is 2.9%.

On to `Cc1ccc(NC(=O)C2CCC(C(C)(C)C)CC2)cc1S(=O)(=O)N1CCOCC1` (stereo not given), for which the inhibition is -0.864%.

For `FC(F)(F)COc1nc(N2CCCCC2)nc(N2CCNCC2)n1`, the inhibition was -3.54%.

As to `O=C1/C(=C/c2ccc3c(c2)OCO3)Oc2cc(OCC(=O)N3CC(O)C[C@H]3C(=O)O)ccc21` (stereo not given in full), the inhibition is 58.3% (active).

Take `O=C(NCc1csc(-c2cccs2)n1)C1CC1`: the inhibition is 0.318%.

With `CCOc1ccc(-c2noc(CCC(=O)NC3CCCC3)n2)cc1OC`, the inhibition is -2.18%.

Take `C=C(C)CNC(=S)Nc1ccc(S(=O)(=O)Nc2cnc3ccccc3n2)cc1`: the inhibition is -0.344%.

For the compound `Cc1ccccc1C(=O)N1CCC(C(=O)Oc2ccc(C#N)cc2)CC1`, the inhibition was 3.01%.

`O=C(CN1C(=O)NC2(CCCCCC2)C1=O)NCc1ccc(F)cc1`: the inhibition is -1.44%.

Regarding `O=C(CSc1nc2nccnc2c(=O)n1Cc1cccs1)Nc1ccccc1F`, the inhibition is 1.43%.

For `O=C(Nc1ccc(Cl)c(Cl)c1)N1CC=C(c2ccccc2)CC1`, the inhibition was -0.494%.

In the case of `CC1CN(c2nc(Nc3ccccc3)nc(N)c2[N+](=O)[O-])CC(C)O1` (stereo not given), the inhibition was 38.9%.

For `Cc1cccn2c(=O)nc(SCC(=O)NCc3ccccc3Cl)nc12`, the inhibition was -2.07%.

As for `COC(=O)C1=C[C@@H](C(=O)OC)[C@@H]2C3=C(C(=O)[C@]2(C)NC(=O)c2ccccc2)[C@H](C)n2c(=O)n(C)c(=O)n2[C@@H]3C1`, the inhibition is -1.38%.

Consider `O=C(OCC1OC(Oc2ccc(O)cc2)C(O)C(O)C1O)c1ccccc1` (stereo not given), for which the inhibition was 19.4%.

For `CCn1c(Cc2ccc(OC)cc2)nnc1SCC(=O)Nc1ccc(N2CCOCC2)cc1`, the inhibition is -0.587%.

With `O=C(NCCCN1CCCC1=O)C(=O)NCC1OCCN1S(=O)(=O)c1ccc(Br)cc1` (stereo not given), the inhibition is -1.8%.

Regarding `CC(=O)N1CCc2cc(S(=O)(=O)NC3CCCCC3)ccc21`, the inhibition is 1.13%.

As for `O=C(CN1CCC(O)(c2cccc(C(F)(F)F)c2)CC1)NCCc1ccccc1`, the inhibition is -1.83%.

As to `Oc1ccc(-c2nnc(Nc3ccccc3)c3ccccc23)cc1`, the inhibition is 0.551%.

In the case of `CCNc1nc(N)nc(Oc2ccc(OCC)nn2)n1`, the inhibition was 3.16%.

Take `CCOC(=O)CN(C(=O)COc1nc(-c2ccccc2)cc(C)c1C#N)c1ccc(F)cc1`: the inhibition is 0.174%.

As for `COc1cccc(CNC(=O)C2CCCN(c3ncnc4c3nc3n4CCCCC3)C2)c1` (stereo not given), the inhibition was 0.554%.

`COCCNc1nc(N)c([N+](=O)[O-])c(N2CCCCCC2)n1`: the inhibition was 1.39%.

Regarding `O=C(CCNS(=O)(=O)c1ccc(Br)s1)NCc1ccccc1Cl`, the inhibition is 0.12%.

Turning to `O=C(O)C1CCCN(CCC=C(c2ccccc2)c2ccccc2)C1` (stereo not given), the inhibition was -1.79%.

Turning to `Cc1cc(C)nc(SC2CCCCC2NS(=O)(=O)c2ccc(Cl)cc2)n1` (stereo not given), the inhibition is -2.34%.

Consider `O=c1cc(C(F)(F)F)[nH]c(=O)n1C1CCCCC1`, for which the inhibition is -7.78%.

As for `Cc1ccccc1N(C(=O)Cc1cccs1)C(C(=O)NC1CCCCC1)c1cn(C)nc1C` (stereo not given), the inhibition was -1.17%.

With `CN(C)C(=O)CCC(=O)N1CCCCC1C(=O)Nc1ccc(Oc2ccccc2F)cc1` (stereo not given), the inhibition was -0.0266%.

With `O=C(OCC1O[C@@H](OC(=O)c2cc(O)c(O)c(O)c2)[C@@H](OC(=O)c2cc(O)c(O)c(O)c2)[C@@H](OC(=O)c2cc(O)c(O)c(O)c2)[C@@H]1OC(=O)c1cc(O)c(O)c(O)c1)c1cc(O)c(O)c(O)c1` (stereo not given in full), the inhibition was 57.5% (active).

`COC(=O)C(C)Oc1ccc2c(c1)O/C(=C\c1cccc(Br)c1)C2=O` (stereo not given): the inhibition was -0.218%.

Consider `CS(=O)(=O)N(CC(=O)NC1CCCC1)Cc1ccc(F)cc1`, for which the inhibition is 10.3%.

`Nc1nc(SCC(=O)Nc2cc(C(F)(F)F)ccc2Cl)[nH]c(=O)c1NC(=O)c1ccco1`: the inhibition is 0.858%.

Regarding `COc1cc2c(cc1OC)CC1(CCCCC1)N=C2`, the inhibition is 0.717%.

Turning to `COc1ccc2nc3n(c(=O)c2c1)-c1ccc(Cl)cc1C(=O)NC3Cc1ccccc1` (stereo not given), the inhibition is -2.35%.

`Cc1cc2cc3c(cc2nc1SCC(=O)Nc1c(C)cccc1C)CCC3`: the inhibition is -3.92%.

In the case of `COc1cc(/C=N\Nc2ccc([N+](=O)[O-])cn2)ccc1OCC(=O)O`, the inhibition was 71.1% (active).

Regarding `Brc1ccccc1CN1CCC(Cc2ccccc2)CC1`, the inhibition was -0.57%.

`CC1=C(C(=O)NC2CC(C)(C)Cc3c2cnn3-c2ccc(C)cc2)OCCO1` (stereo not given): the inhibition is -2.77%.

In the case of `Cc1c(C(=O)Nc2cccc(S(=O)(=O)N3CCOCC3)c2)oc2ccccc12`, the inhibition is -2.02%.

`Cc1ccc2c(c1)N(CC(=O)NCCc1ccc(Cl)cc1)C(=O)c1cccnc1O2`: the inhibition was -2.75%.

`O=C1CN(C(=O)COC(=O)/C=C/c2ccc(F)cc2)c2ccccc2N1`: the inhibition is -0.211%.

Turning to `Cc1cc(C)n(Cc2cnc(N3CCOCC3)s2)n1`, the inhibition is -2.61%.

As for `Cc1ccc(S(=O)(=O)NCC2CCC(C(=O)N3CCOCC3)CC2)cc1` (stereo not given), the inhibition is -1.46%.

Consider `Cc1noc(/C=C/c2ccco2)c1S(=O)(=O)N1CCC(C(=O)N2CCc3ccccc32)CC1`, for which the inhibition was -1.67%.

`Nc1nonc1-n1nnc(C(=O)N/N=C/c2ccccc2O)c1CN1CCCC1`: the inhibition is 49.8%.

Regarding `C/C(=N\NC(=O)Cc1ccccc1[N+](=O)[O-])c1cccnc1`, the inhibition was -3.03%.

With `CCN(CC)CCCNC(=O)CCn1nc(-c2ccc(Cl)cc2)ccc1=O`, the inhibition is -1.8%.
